Measured values from PubChem BioAssay (NCATS).
Records with an inconclusive call do not appear. Active and inactive are the calls of the source. Calls follow the shape of the dose curve; as a rule, active = well fitted curve in the direction sought with a large enough effect; inconclusive = small, poorly fitted or top-dose-only effect, or another doubt; inactive = no such curve, though single readings can be large; an effect the other way counts as inactive or inconclusive.

Tests used:
[1] = system: KB-3-1; experiment: Cytotoxic Profiling of Annotated Libraries Using Quantitative High-Throughput Screening (AID 1296008); conditions: Five cell lines viability, CellTiter-Glo ATP luminescence, 48-72 h; max response: stronger effect = lower value; also: nearly all actives have a fitted effect of over 60% in size; as to max response: % is scaled to controls: 0 for no effect and ±100 for the full control effect
Procedure, shortened: (§1)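 Cytotoxicity was measured as CellTiter-Glo ATP luminescence, read after 10 min at room temperature. Compound treatment of the cells lasted 48 or 72 hr at 37 degrees Celsius in a qHTS format.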

[2] = system: NIH3T3; experiment: as above; conditions: Five cell lines viability, CellTiter-Glo ATP luminescence, 48-72 h; max response: stronger effect = lower value
Procedure, shortened: as §1

[3] = system: HACAT; experiment: qHTS assay to identify novel small-molecules to repurpose for Merkel cell carcinoma treatment (AID 1296009); conditions: MCC and control cell lines, CellTiter-Glo viability, 72 h; at 44.8 µM (top of the series) unless noted; also: nearly all actives have a fitted effect of over 60% in size
Procedure, shortened: (§2)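 After compound transfer in DMSO, plates were kept 72 hr at 37 degree celsius. Luminescent ATP signal from CellTiter-Glo served as viability measure, normalized against DMSO and no-cell controls.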

[4] = system: HEK293T; experiment: as above; conditions: MCC and control cell lines, CellTiter-Glo viability, 72 h; series mostly up to 44.8 µM
Procedure, shortened: as §2

[5] = system: C33A; experiment: Primary qHTS to identify gynecologic anti-cancer compounds using libraries of approved drugs and bioactive compounds (AID 1345084); conditions: Gynecologic cancer cell panel viability, ATPlite luminescence, 48 h; series mostly up to 57.5 µM; also: % is scaled to controls: 0 for no effect and ±100 for the full control effect; nearly all actives have a fitted effect of over 55% in size
Procedure, shortened: (§3)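 ATP-based viability (ATPlite), 1,000 cells/well, 16 h pre-incubation, 48 h compound at 37 C, 5% CO2, 15 min RT before read.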

[6] = system: CAOV3; experiment: as above; conditions: Gynecologic cancer cell panel viability, ATPlite luminescence, 48 h; series mostly up to 57.5 µM
Procedure, shortened: as §3

[7] = system: CASKI; experiment: as above; conditions: Gynecologic cancer cell panel viability, ATPlite luminescence, 48 h; series mostly up to 57.5 µM
Procedure, shortened: as §3

[8] = system: Es-2; experiment: as above; conditions: Gynecologic cancer cell panel viability, ATPlite luminescence, 48 h; series mostly up to 57.5 µM
Procedure, shortened: as §3

[9] = system: HeLa; experiment: as above; conditions: Gynecologic cancer cell panel viability, ATPlite luminescence, 48 h; series mostly up to 57.5 µM
Procedure, shortened: as §3

[10] = system: Hek293T; experiment: as above; conditions: Gynecologic cancer cell panel viability, ATPlite luminescence, 48 h, control line for the selectivity index; series mostly up to 57.5 µM
Procedure, shortened: as §3

[11] = system: JEG-3; experiment: as above; conditions: Gynecologic cancer cell panel viability, ATPlite luminescence, 48 h; series mostly up to 57.5 µM
Procedure, shortened: as §3

[12] = system: OV90; experiment: as above; conditions: Gynecologic cancer cell panel viability, ATPlite luminescence, 48 h; series mostly up to 57.5 µM
Procedure, shortened: as §3

[13] = system: PA-1; experiment: as above; conditions: Gynecologic cancer cell panel viability, ATPlite luminescence, 48 h; series mostly up to 57.5 µM
Procedure, shortened: as §3

C=C1CC/C=C(/CO)C(=O)C[C@@H]2[C@@H]1CC2(C)C
inactive: max response [1] 2.82% | max response [2] 0.52% | outcome [3] | Potency [4] | Potency [5] | Potency [6] | Potency [7] | Potency [8] | Potency [9] | Potency [10] | Potency [11] | Potency [12] | Potency [13]

CCc1cc2c(=O)c(-c3nc4ccccc4s3)coc2c(CN2CCCCC2)c1O
inactive: max response [1] -10.9% | max response [2] 2.93% | outcome [3] inactive [at 17.4 µM] | Potency [4] | Potency [5] | Potency [6] | Potency [7] | Potency [8] | Potency [9] | Potency [10] | Potency [11] | Potency [12] | Potency [13]

OC[C@H]1O[C@@H](OC(CCCCc2ccc(O)cc2)CCc2ccc(O)cc2)[C@H](O[C@@H]2OC[C@](O)(CO)[C@H]2O)[C@@H](O)[C@@H]1O (some centres not stated)
inactive: outcome [1] | max response [2] 2.54% | outcome [3] inactive [at 17.4 µM] | Potency [4] | Potency [5] | Potency [6] | Potency [7] | Potency [8] | Potency [9] | Potency [10] | Potency [11] | Potency [12] | Potency [13]

OC[C@H]1O[C@@H](Oc2ccc3c(c2)OC[C@H]2c4cc5c(cc4O[C@@H]32)OCO5)[C@H](O)[C@@H](O)[C@@H]1O
inactive: outcome [1] | max response [2] 0.631% | outcome [3] inactive [at 17.4 µM] | Potency [4] | Potency [5] | Potency [6] | Potency [7] | Potency [8] | Potency [9] | Potency [10] | Potency [11] | Potency [12] | Potency [13]

CC1=C2C=C(CO)C(CO)CCC2(C)CCC1=O (configuration not stated)
inactive: outcome [1] | max response [2] -1.32% | outcome [3] | Potency [4] | Potency [5] | Potency [6] | Potency [7] | Potency [8] | Potency [9] | Potency [10] | Potency [11] | Potency [12] | Potency [13]

CC12CC34C=CC(=O)C(C)(CCC(=O)O)C3C(CC1C4)O2 (configuration not stated)
inactive: max response [1] 5.48% | outcome [2] | outcome [3] | Potency [4] | Potency [5] | Potency [6] | Potency [7] | Potency [8] | Potency [9] | Potency [10] | Potency [11] | Potency [12] | Potency [13]

O=C(/C=C/c1ccc(O)cc1)OCC1=CC2OC(=O)C3=CO[C@@H](O[C@@H]4O[C@H](CO)[C@@H](O)[C@H](O)[C@H]4O)[C@H]1[C@@H]32 (some centres not stated)
inactive: outcome [1] | max response [2] -2.28% | outcome [3] inactive [at 17.4 µM] | Potency [4] | Potency [5] | Potency [6] | Potency [7] | Potency [8] | Potency [9] | Potency [10] | Potency [11] | Potency [12] | Potency [13]

CC(C)(C)c1cc(CN2CCN(CC(O)c3ccc(Cl)cc3)CC2)cc(C(C)(C)C)c1O (configuration not stated)
inactive: max response [1] -8.12% | outcome [2] | outcome [3] | Potency [4] | Potency [5] | Potency [6] | Potency [8] | Potency [9] | Potency [10] | Potency [11] | Potency [12] | Potency [13]

CC1=C(C)C(=O)OC(C(C)C2C(O)CC3C4C5OC5C5(O)CC(OC6OC(CO)C(O)C(O)C6O)CC(O)C5(C)C4CCC32C)C1 (configuration not stated)
inactive: max response [1] 0.502% | max response [2] -0.676% | outcome [3] inactive [at 17.4 µM] | Potency [4] | Potency [5] | Potency [6] | Potency [7] | Potency [8] | Potency [9] | Potency [10] | Potency [11] | Potency [12] | Potency [13]

CC(=O)O[C@H]1C[C@@H]2[C@]3(CC[C@]4(C)[C@@H](C5(C)CCC(C(C)(C)O)O5)[C@@H](O)C[C@@]24C)C[C@@]32CC[C@H](O[C@@H]3OC[C@@H](O)[C@H](O)[C@H]3O)C(C)(C)[C@H]12 (some centres not stated)
inactive: outcome [1] | max response [2] 1.48% | outcome [3] inactive [at 17.4 µM] | Potency [4] | Potency [5] | Potency [6] | Potency [7] | Potency [8] | Potency [9] | Potency [10] | Potency [11] | Potency [12] | Potency [13]

O=C(C1CC1)N1CC[C@@H](Cc2n[nH]c(=O)n2-c2ccc(-c3ccc4occc4c3)cc2)C1
inactive: outcome [1] | max response [2] -10.7% | outcome [3] inactive [at 17.4 µM] | Potency [4] | Potency [5] | Potency [6] | Potency [7] | Potency [8] | Potency [9] | Potency [10] | Potency [11] | Potency [12] | Potency [13]

CCC(C)C(=O)O[C@@H]1[C@@H](O)[C@@H](O[C@H]2O[C@H](CO)[C@@H](O)[C@H](O)[C@H]2O)O[C@H](CO)[C@H]1O (some centres not stated)
inactive: outcome [1] | outcome [2] | outcome [3] inactive [at 17.4 µM] | Potency [4] | Potency [5] | Potency [6] | Potency [7] | Potency [8] | Potency [9] | Potency [10] | Potency [11] | Potency [12] | Potency [13]

Cc1nnc(C(C)C)n1C1CC2CCC(C1)N2CCC(NC(=O)C1CCC(F)(F)CC1)c1ccccc1 (configuration not stated)
inactive: max response [1] 8.02% | max response [2] -0.909% | outcome [3] | Potency [4] | Potency [5] | Potency [6] | Potency [7] | Potency [8] | Potency [9] | Potency [11] | Potency [12] | Potency [13]
